Compound activity: PubChem, National Center for Advancing Translational Sciences (NCATS)
Shown are actives, neighbours in structure and some others; about 17% of the full set was active somewhere.
TGFb SMAD3 inh – qHTS for Inhibitors of TGF-b; HepG2 CAGA-GFP TGF-b/SMAD3 reporter, GFP fluorescence, 18 h; TGF-beta stimulated, 500 pg/mL final; Potency, µM (titrated, usually from 46.1 µM), most hits filed as inhibitors; hit rate 1.2% among 410,000; AID 588855, 2011; note: nearly all actives have a fitted effect of over 65% in size
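Using HEPG2 CAGA-GFP reporter cells at 1000 cells/well, we pinned test compounds, stimulated with recombinant TGF-beta (500 pg/mL final) and measured total well GFP after 18 h.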
TDP1 cell CPT – qHTS for Inhibitors of human tyrosyl-DNA phosphodiesterase 1 (TDP1): qHTS in cells in presence of CPT | chicken DT40 Tdp1-/-;hTDP1 cells + 20 nM CPT, ATP luminescence, 48 h | Potency, µM (top dose mostly 46.2 µM), usual class: inhibitors | hit rate 12% among 420,000 | AID 686979, 2013; note: nearly all actives have a fitted effect of over 55% in size
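Chicken DT40 Tdp1-/- cells complemented with human TDP1, 400 cells/well, exposed to compounds plus 20 nM camptothecin for at least 48 h at 37 C; viability read as ATP content by CellTiter-Glo luminescence.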
HT1080 IDH1KD tx – qHTS for induction of synthetic lethality in tumor cells producing 2HG: qHTS for the HT-1080-IDH1KD cell line; Potency, µM (top dose mostly 46.1 µM), most hits filed as cytotoxic; HT-1080 IDH1 knockdown viability, ATP luminescence, 48 h; hit rate 2% among 360,000
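HT-1080-IDH1KD cells (IDH1 knocked down), 750/well in RPMI with 5% FBS, treated with compound 48 h at 37 degrees C. Viability by CellTiter-Glo luminescence, normalised to DMSO and no-cell wells; concentration-response curves classed.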
HepG2 tox – qHTS for Inhibitors of TGF-b: Cytotox Counterscreen. HepG2 CAGA-GFP viability, ATP luminescence, 18 h. Potency, µM (doses to about 46.1 µM), hits mostly cytotoxic. hit rate 0.76% among 410,000. AID 588856, 2011
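CellTiter-Glo luminescence gave cytotoxicity after 18 hours at 37 degrees C. The cells were HepG2 CAGA-GFP in 1% FBS DMEM, stimulated with 500 pg/mL TGF-beta after compound addition. %Activity was normalised to no-cell wells (complete cell-killing) and DMSO (no toxicity), and curves were fitted and classified.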
TDP1 cell noCPT – qHTS for Inhibitors of human tyrosyl-DNA phosphodiesterase 1 (TDP1): qHTS in cells in absence of CPT; Potency, µM (doses to about 46.2 µM), usual class: inhibitors; DT40 Tdp1-/- hTDP1 cells, no CPT, ATP luminescence, 48 h; hit rate 15% among 420,000; note: nearly all actives have a fitted effect of over 55% in size
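A cellular qHTS used chicken DT40 cells lacking endogenous Tdp1 but carrying stably transfected human TDP1. Compounds were applied without camptothecin, and cell growth kinetics were judged by ATP-dependent luminescence after ≥48 hr.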
HT1080NT lethal – qHTS for induction of synthetic lethality in tumor cells producing 2HG: qHTS for the HT-1080-NT fibrosarcoma cell line; HT-1080-NT fibrosarcoma viability, CellTiter-Glo ATP luminescence, 48 h; Potency, µM (doses to about 46.1 µM), usual class: cytotoxic; hit rate 1.6% among 360,000;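 note: NT is the 2HG producing partner of a matched IDH1 knockdown line; nearly all actives have a fitted effect of over 55% in size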
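A 48-hour cytotoxicity screen used HT-1080-NT cells plated 2 hours before compound delivery. ATP-based CellTiter-Glo luminescence measured viability, normalized to DMSO and no-cell controls.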
Hits are given with their value; n = inactive; u = inconclusive; x = no result given; ! = not confirmed by another sample. Calls come from the whole dose curve; as a rule, active = well fitted curve in the direction sought with a large enough effect; inconclusive = small, poorly fitted or top-dose-only effect, or another doubt; inactive = no such curve, though single readings can be large; an effect the other way counts as inactive or inconclusive.

SMILES	TGFb SMAD3 inh	TDP1 cell CPT	HT1080 IDH1KD tx	HepG2 tox	TDP1 cell noCPT	HT1080NT lethal
c1ccc2nc3ccccc3cc2c1	u	10µM	x	n	13µM	x
c1ccc(CCNCc2cccs2)cc1	n	n	n	n	n	n
c1cc2n(c1)-c1c(ccc3c1OCO3)CNC2c1ccc2c(c1)OCO2 (configuration not stated)	n	u	u	n	13µM	u
CNC(=O)Nc1ccc(C(=O)N/N=C\C23CC[C@@H](O)CC2(O)CC[C@@H]2[C@@H]3CCC3(C)C(C4=CC(=O)OC4)CCC23O)cc1 (some centres not stated)	n	n	u	n	n	u
COc1cccc(OC)c1-c1nn2c(-c3n[nH]c4c3CCC4)nnc2s1	u	6.3µM	x	n	5.6µM	x
c1ccc(C(c2ccccc2)c2ccncc2)cc1	n	u	n	n	21µM	n
Cc1ccc(Cl)cc1N1CCN(CCN)CC1	n	16.4µM	n	n	u	n
NC1(C(=O)O)CCCc2ccc(N(CCCl)CCCl)cc21 (configuration not stated)	n	1.64µM	n	n	2.31µM	n
CCOC(=O)C1(CCOc2ccccc2)CCN(Cc2cnc(SC)nc2)CC1	n	u	n	n	18µM	n
O=C(O)[C@@H](O)[C@H](O)C(=O)O	n	n	n	n	n	n
CCOP(=O)(OCC)c1nc(-c2ccccc2)oc1NCc1ccccc1	n	u	n	n	u	n
Cc1c(C(=O)NCc2ccc(Cl)c(Cl)c2)sc(=O)n1Cc1ccc(S(=O)(=O)N(C)C)cc1	u	8.2µM	u	n	15µM	n
Cc1ccc(C)c(OCC(=O)N2CCCN(C)CC2)c1	n	n	n	n	n	n
CCOC(=O)NC(C)(C)Cc1ccc(Cl)cc1	x	n	x	x	u	x
C1CN(P2(N3CC3)=NP(N3CC3)(N3CC3)=NP(N3CC3)(N3CC3)=N2)CCO1 (configuration not stated)	n	0.58µM	n	n	1.3µM	n
CCCCCn1c(NC(=O)c2ccco2)c(C(=O)OCC)c2nc3ccccc3nc21	20µM	21µM	12µM	16µM	16µM	9.2µM
Cc1ccc2c(c1)N(N=O)CCC2	n	n	n	n	n	n
Cc1ccc(CNS(=O)(=O)c2cc3c(cc2C)N(C)CCO3)cc1	u	u	n	n	u	n
COc1ccc(C(=O)C2CN(C)CC2c2ccc(Cl)cc2)cc1 (configuration not stated)	n	18.4µM	n	n	u	n
CCOP(=O)(OCC)C(Nc1ccccc1)c1cccnc1 (configuration not stated)	n	n	n	n	n	n
C[N+]1(C)CCC(OC(=O)C(c2ccccc2)c2ccccc2)CC1	n	n	n	n	n	n
CCOc1ccc2nc(N3CCC(C(=O)Nc4ccc(Br)cc4F)CC3)sc2c1	n	11.6µM	x	n	13µM	x
CCOC(=O)c1cnc(SCc2ccc(Cl)c(Cl)c2)nc1N1CC1	n	0.58µM	9.2µM	n	0.82µM	u
Cc1cc(OCC(=O)O)c2c3c(c(=O)oc2c1)CCCC3	n	n	n	n	n	n
COC(=O)C1=C(c2c(C)noc2C)C[C@@H]2CC[C@H]1N2C(=O)NCCOc1ccccc1	n	n	n	n	n	n
SMILES	TGFb SMAD3 inh	TDP1 cell CPT	HT1080 IDH1KD tx	HepG2 tox	TDP1 cell noCPT	HT1080NT lethal
O=C(Cc1n[nH]c(=O)c2ccccc12)OCc1c(Cl)cccc1Cl	n	u	n	n	u	n
O=c1c2ccccc2nc(-c2ccco2)n1-c1ccccc1	n	u	n	n	u	n
CC(C)c1cccc(C(C)C)c1OC(=O)NC(=O)c1c(F)cccc1F	n	u	n	n	n	u
N#CC12CNCC1CN=N2 (configuration not stated)	n	n	n	n	n	n
CC(C)(COC(=O)C(c1ccccc1)c1ccccc1)CN1CCOCC1	n	u	n	n	20.6µM	n
OCC1CCCN2CCCCC12 (configuration not stated)	x	n	x	x	n	x
COc1ccc2c(c1O)-c1c(OC)c(OC)cc3c1[C@@H](C2)N(C)CC3	x	n	x	x	n	x
CCOc1cc2c(cc1OCC)-n1cccc1C(c1c(O)cccc1OC)NC2 (configuration not stated)	n	13µM	21µM	n	10µM	21µM
COC(=O)C1=C(c2ccccc2)C[C@@H]2CC[C@H]1N2C(=O)N1CCOCC1	n	u	n	n	u	n
Cc1ccccc1Cc1c(C)nc2c(C(=O)NCc3ccco3)cnn2c1C	u	14µM	u	n	u	u
COc1ccc(CCNCc2cc(OC)cc(OC)c2)cc1	n	u	n	n	u	n
CCOC(=O)[C@]12Cc3cc(OC)ccc3[C@H]1N(CC(=O)OC)C(=O)c1cc(OC)ccc12	x	18.4µM	u	x	6.51µM	u
Cc1ccc(C)c(N2CCN(c3nc4ccc(Cl)cc4n4cnnc34)CC2)c1	x	18µM	x	n	16µM	x
Cc1ccc(-n2c(=S)[nH]c3ccccc3c2=O)cc1F	n	n	n	n	u	n
CCc1ccc(N2C(=O)NC(=O)C(CCc3ccncc3)(CCc3ccncc3)C2=O)cc1	n	n	n	n	n	n
CC(C)(C)c1ccc(/C=C2\Oc3cc(OC(=O)N4CCOCC4)ccc3C2=O)cc1	u	16µM	18µM	n	26µM	21µM
